Records with an inconclusive call do not appear. Where a call stands in place of a potency, no number is given. Calls of active or inactive are those of the source. Calls come from the whole dose curve; as a rule, active = well fitted inhibition curve with a large enough effect; inconclusive = small, poorly fitted or top-dose-only effect; inactive = flat fitted curve, though single readings scatter.
Potency is the fitted concentration of half-maximal effect.

The experiment relates to Zika virus NS2B-NS3 protease. The experiment can be described thus: Primary screen GU AMC qHTS for Zika virus inhibitors (AID 1347154). Note: nearly all actives have a fitted effect of over 70% in size. As to conditions: Zika NS2B-NS3 unlinked protease, AMC fluorogenic substrate; series mostly up to 54.1 µM. The procedure, abridged:
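Unlinked Zika NS2B hydrophilic domain–NS3 protease complex at 25 nM in 10 mM Tris-HCl pH 8.0, 0.01% Tween 20, with an AMC peptide substrate. Fluorescence change (340/450 nm) over 15 min at room temperature, normalized to controls, fitted to 4-parameter Hill.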
`Nc1cccc2c(N)cccc12`: the Potency is 36.9 µM (active). As to `O=c1[nH]c(=O)n([C@H]2O[C@H](CO)[C@@H](O)[C@@H]2O)cc1/C=C\Br`, the Potency entry was “inactive”.

On to `CCN1CCN(C(=O)N[C@@H](C(=O)N[C@@H]2C(=O)N3[C@@H]2SC(C)(C)[C@H]3C(=O)O)c2ccccc2)C(=O)C1=O`, for which the Potency entry was “inactive”. The entry for `CC(C)(Oc1ccc(Cl)cc1)C(=O)OCCCOC(=O)C(C)(C)Oc1ccc(Cl)cc1` is “inactive”; for `COc1cc2nc(Cl)nc(N)c2cc1OC` it is “inactive”; for `c1ccc(C(O[C@H]2CCCN(CCc3ccc4c(c3)OCO4)C2)c2ccccc2)cc1` it is “inactive”.

Consider `CCCC(=O)c1cc(O)c(O)cc1O`, for which the Potency was 5.62 µM (active). The entry for `CN(C)CCOC(c1ccccc1)c1ccc(Br)cc1` (configuration not stated) is “inactive”; for `CN1[C@@H]2CC[C@H]1CC(NC(=O)n1c(=O)[nH]c3ccccc31)C2` (some centres not stated) it is “inactive”; for `OC(CCCN1CCCCC1)(c1ccccc1)c1ccccc1` it is “inactive”.

`OC1(c2ccc(Cl)cc2)CCNCC1`: the Potency entry was “inactive”.

For the compound `CC(C)(C)NCC(O)COc1ccccc1OCC1CCCO1` (configuration not stated), the Potency entry was “inactive”. As for `COc1ccc(/C(C)=C/C(=O)O)c(OC)c1`, the entry is “inactive”; as for `Nc1nnnn1-c1ccccc1`, “inactive”. Consider `COc1ccc([C@@H]2Sc3ccccc3NC(=O)[C@@H]2O)cc1`, for which the Potency entry was “inactive”. As for `OC1(c2ccccc2)CCNCC1`, the entry is “inactive”; as for `Cc1cc2nc3ccc(=[N+](C)C)cc-3sc2cc1N`, “inactive”; as for `CC(=O)[C@H]1CC[C@H]2[C@@H]3C=CC4=CC(=O)CC[C@@]4(C)[C@@H]3CC[C@]12C`, “inactive”. As for `NS(=O)(=O)c1cc(C(=O)NN2C[C@H]3[C@H]4CCC(C4)[C@H]3C2)ccc1Cl`, the entry is “inactive”. As for `Fc1ccc(C(c2ccc(F)cc2)N2CCNCC2)cc1`, the entry is “inactive”; as for `CN(C)CCN1CCN(c2cccc(Cl)c2)C1=O`, “inactive”.

`CCc1cccc2c(CCO)c[nH]c12`: the Potency entry was “inactive”. Turning to `CN1N=C(C(N)=O)CCC1=O`, the Potency entry was “inactive”. As for `CCC(CN)=C(c1ccccc1)c1ccccc1`, the entry is “inactive”; as for `CC(C)C(=O)OCc1cccc(OC(=O)[C@@H]2N3C(=O)[C@@H](NC(=O)Cc4ccccc4)[C@H]3SC2(C)C)c1`, “inactive”. The entry for `Nc1cc(C(F)(F)F)ccc1S` is “inactive”. `O=C(OCC(O)CO)c1ccccc1Nc1ccnc2c(C(F)(F)F)cccc12` (configuration not stated): the Potency result is “inactive”. On to `CCOC(=O)N1CCC(n2c(=O)[nH]c3cc(Cl)ccc32)CC1`, for which the Potency entry is “inactive”.

For `O=C(CCCCCCCCC#CI)Oc1ccccc1`, the Potency entry was “inactive”. As for `O=C(O)[C@@H](O)[C@H](O)[C@H](O)[C@@H](O)C(=O)O`, the entry is “inactive”; as for `COC(=O)/C=C(/C)N`, “inactive”. Consider `O=C(O)[C@H](O)[C@@H](O)[C@H](O[C@@H]1O[C@H](CO)[C@H](O)[C@H](O)[C@H]1O)[C@H](O)CO`, for which the Potency result was “inactive”. In the case of `CC(C)C(=O)Nc1cccc(C(F)(F)F)c1`, the Potency result was “inactive”. As for `CC(=O)N(c1onc(C)c1C)S(=O)(=O)c1ccc(N)cc1`, the Potency result is “inactive”. The entry for `Nc1nc2ccccc2n1Cc1ccc(F)cc1` is “inactive”; for `CCCc1ncc(C(=O)O)s1` it is “inactive”; for `Cc1ccc(C(=O)C(=O)O)cc1C` it is “inactive”.

(Values after PubChem BioAssay (NCATS).)
